Measured values: PubChem BioAssay (NCI)
This is part of a sample that, as a whole, favours compounds with a hit. Of some 83,000 tested, about 20% had one in any assay.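 Activity criterion: percent growth below 10, measured after cells in 96-well plates were exposed to a single compound concentration for 48 hours.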 A number with no mark means an inactive call. Active and inactive are the calls of the source.

Experiments:
Experiment in all cases: NCI-60 one-dose screen, 48 h (100 = growth as untreated, 0 = no growth, -100 = all killed)
Conditions in all cases: 10 µM unless noted
NCI-H23 lung = tested on: NCI-H23 lung
NCI-H226 lung = tested on: NCI-H226 lung
NCI-H322M lung = tested on: NCI-H322M lung
HOP-62 NSCLC = tested on: HOP-62 NSCLC
NCI-H460 lung = tested on: NCI-H460 lung
HOP-92 NSCLC = tested on: HOP-92 NSCLC
NCI-H522 lung = tested on: NCI-H522 lung
A549/ATCC NSCLC = tested on: A549/ATCC NSCLC
786-0 renal = tested on: 786-0 renal
COLO 205 colon = tested on: COLO 205 colon
DU-145 prostate = tested on: DU-145 prostate
K-562 leukemia = tested on: K-562 leukemia
MALME-3M melanoma = tested on: MALME-3M melanoma
MDA-MB-231 breast = tested on: MDA-MB-231 breast
RXF 393 renal = tested on: RXF 393 renal
SF-268 CNS = tested on: SF-268 CNS
SF-295 CNS = tested on: SF-295 CNS
SF-539 CNS = tested on: SF-539 CNS
UACC-257 melanoma = tested on: UACC-257 melanoma
M14 melanoma = tested on: M14 melanoma

Row | Compound | growth (NCI-H23 lung) | growth (NCI-H226 lung) | growth (NCI-H322M lung) [%] | growth (HOP-62 NSCLC) | growth (NCI-H460 lung) | growth (HOP-92 NSCLC) | growth (NCI-H522 lung) | growth (A549/ATCC NSCLC) | growth (786-0 renal) | growth (COLO 205 colon) | growth (DU-145 prostate) | growth (K-562 leukemia) | growth (MALME-3M melanoma) | growth (MDA-MB-231 breast) | growth (RXF 393 renal) | growth (SF-268 CNS) | growth (SF-295 CNS) | growth (SF-539 CNS) | growth (UACC-257 melanoma) | growth (M14 melanoma)
1 | C=C1c2nc3ccccc3n2C=C(c2cccc(Cl)c2)N1Cc1ccc(OC)cc1 | 29.4% | 94.1% | 44.6 | 41.2% | 4.58% (active) | 77.9% | -10.9% (active) | 14.3% | 35.5% | 95% | 15.3% | 0.532% (active) | 76.8% | 36.3% | 4.81% (active) | 21.7% | 2.35% (active) | -15% (active) | 34.4% | 22.3%
2 | Cc1c(/C=C/[N+](=O)[O-])ccc2c1[nH]c1ccccc12 | 93.3% | 54.3% | 134 | 106% | 95.4% | 90.6% | 94.8% | 87.8% | 73.2% | 82.2% | 99.3% | 91.6% | 135% | 106% | 62.6% | 108% | 103% | 94.2% | 90% | 37.7%
3 | COc1ccc2nc(NC(=O)CSc3nnc4n3S(=O)(=O)c3ccccc3N4c3ccccc3)sc2c1 | 87.4% | 101% | 91.2 | 94.7% | 104% | 46.6% | 64.5% | 44.8% | 101% | 96.1% | 99.3% | 113% | 89.7% | 77.7% | 23% | 71.9% | 73.2% | 94.3% | 103% | 100%
4 | N#CN1CC[C@H](C(=O)Nc2cc3cc(C(N)=O)ccc3cn2)C1 | -8.58% (active) | -10% (active) | 13.6 | -27.1% (active) | 6.93% (active) | -6.94% (active) | -50% (active) | 1.68% (active) | 4.19% (active) | -70.1% (active) | 7.18% (active) | 2.99% (active) | -21.8% (active) | -0.49% (active) | -52.3% (active) | -9.68% (active) | 2.85% (active) | -35.9% (active) | -27.9% (active) | -26.5% (active)
5 | O=C1Nc2c(ccc(Cl)c2Cl)/C1=C\c1ccc(C(F)(F)F)cc1 | 68.8% | 59.1% | 75.5 | 87.3% | 89.7% | 57.8% | 76.4% | 84.1% | 90.7% | 100% | 97.3% | 32.8% | 96.5% | 81.9% | 77.4% | 91.6% | 77.2% | 88.1% | 97.5% | 98%
6 | COCCNc1ccc2c3c(cccc13)C(=O)N(CCN(C)C)C2=O | 25.6% | 5.99% (active) | 23.1 | 50.9% | -21.9% (active) | 18.4% | -25.6% (active) | 5.73% (active) | 32.1% | 6.86% (active) | 27.7% | -7.82% (active) | 22.2% | 46.6% | -23.7% (active) | 26.3% | 16.8% | 22.9% | 16.8% | 29%
7 | COc1cc2c(cc1-c1c(C)noc1C)ncc1nc(C3CCCCC3)n([C@H](C)COC(F)F)c12 | 59.9% | 53.5% | 40.3 | 39.4% | 53.2% | 34.9% | 25.2% | 33.4% | 48.7% | 24.7% | 63.8% | 24.6% | 69.3% | 41.9% | 52.6% | 58.8% | 52.4% | 34.7% | 31.4% | 39.9%
8 | Cc1oc(-c2ccc(Cl)cc2Cl)cc1C(=O)Nc1nccs1 | 87.4% | 62.6% | 91.1 | 85.4% | 60.7% | 110% | 89.7% | 51.8% | 90.7% | 87.9% | 104% | 95.1% | 85.1% | 83.2% | 88.2% | 100% | 87% | 95.9% | 114% | 99.5%
